Bioassay records deposited in PubChem BioAssay by National Center for Advancing Translational Sciences (NCATS).
Compounds with a hit are over-represented: about 8.1% of the library has one in this group of screens.
PINK1 modulator = changes PINK1 expression; PINK1 immunofluorescence, high-content cytometry, 24 h; Potency, µM (doses to about 76.6 µM), inactives show top-dose activation (PINK1 increase), hits mostly activators; actives 0.2% (n = 410,000); AID 624263; active means well fitted activation curve with a large enough effect; inconclusive means small, poorly fitted or top-dose-only effect; cell line not stated here; further: % of control where 0% means no effect; nearly all actives have a fitted effect of over 65% in size
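Decision-based qHTS: stable cells, 24 h exposure to five compound concentrations, CCCP as control. Fixed cells stained for PINK1 plus nuclear, mitochondrial and cell markers, cytometer read.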
Epigenetic derep = epigenetic control regulation, reporter derepression; murine LDR cells, GFP reporter derepression, 30 h; Potency, µM (series often up to 53.9 µM), without a hit: at the highest dose GFP activation, actives largely listed as activators; actives 0.2% (n = 280,000); AID 1865; further: % of control where 0% means no effect; nearly all actives have a fitted effect of over 60% in size
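Derepression of a silenced CMV-GFP reporter in murine LDR cells is scored by enumerating GFP-positive cells with a laser-scanning microplate cytometer after 30 hours of treatment at 37 C.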
Gal4-VP16 FLuc = counter-screen for ROR gamma inhibitors: Gal4-VP16 reporter; Drosophila S2 Gal4-VP16 UAS-luciferase, luminescence, 20 h; Potency, µM (titrated, usually from 53.6 µM), for the others: at the top dose activity, negative = inhibition, actives largely listed as inhibitors; actives 3.5% (n = 310,000); AID 2546;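 further: Gal4-VP16 expression switched on by copper sulfate through the metallothionein promoter; on the % scale 0 is the no-effect control and ±100 the full control effect; nearly all actives have a fitted effect of over 50% in size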
Sfp inh = inhibitors of Bacillus subtilis Sfp phosphopantetheinyl transferase; AID 1490; Potency, µM, inactives show largest response in the series, negative = inhibition, actives largely listed as inhibitors; actives 3.5% (n = 310,000); Biochemical Sfp PPTase activity, qHTS; Q9F4F7;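 further: the enzyme is Sfp with the accession as filed and its product quenches rhodamine fluorescence; 0% = enzyme reaction without inhibitor and -100% = no enzyme wells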
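With Hepes-Na pH 7.6 buffer containing 10 mM MgCl2, Sfp (15 nM) modified BHQ-2-YbbR (12.5 uM) using rhodamine-CoA (5 uM). Two reads 30 minutes apart at 525/598 nm yielded each well's rate.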
RORgamma inh = blocks mouse ROR gamma transcriptional activity; P51450; Drosophila S2 Gal4-RORgamma UAS-luciferase reporter, 20 h; Potency, µM (series often up to 53.6 µM), for inactives: top-dose activity change, negative = inhibition, actives largely listed as inhibitors; actives 5.4% (n = 310,000); AID 2551; further: on the % scale 0 is the no-effect control and ±100 the full control effect; nearly all actives have a fitted effect of over 60% in size
Target sequence (P51450 whole entry, looked up, the tested form may be a part): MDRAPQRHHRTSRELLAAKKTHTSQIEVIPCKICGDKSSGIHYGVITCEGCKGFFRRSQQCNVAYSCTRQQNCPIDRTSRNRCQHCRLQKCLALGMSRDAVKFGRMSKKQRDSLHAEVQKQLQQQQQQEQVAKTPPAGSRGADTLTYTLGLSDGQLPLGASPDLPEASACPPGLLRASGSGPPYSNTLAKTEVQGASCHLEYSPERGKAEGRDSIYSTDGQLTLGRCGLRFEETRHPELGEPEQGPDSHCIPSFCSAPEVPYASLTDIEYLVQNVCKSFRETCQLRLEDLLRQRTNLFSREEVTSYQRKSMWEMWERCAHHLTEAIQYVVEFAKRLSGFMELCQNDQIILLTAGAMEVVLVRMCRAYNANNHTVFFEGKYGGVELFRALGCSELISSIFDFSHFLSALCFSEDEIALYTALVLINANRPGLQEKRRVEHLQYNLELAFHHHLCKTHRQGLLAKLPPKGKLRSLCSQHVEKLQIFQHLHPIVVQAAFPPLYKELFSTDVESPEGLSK
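Drosophila S2 cells stably expressing Gal4-DBD/mouse RORγ fusion under metallothionein promoter plus UAS-luciferase; compound 1 h, then 700 uM CuSO4 induction for 20 h at ambient temperature; inhibition read as reduced luminescence.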
ClpP mod = qHTS Assay for Activators of ClpP; ATP-dependent Clp protease proteolytic subunit (Bacillus subtilis (strain 168)), P80244; purified B. subtilis ClpP, FRET peptide cleavage, 20 min; Potency, µM (highest dose often 57.5 µM), for inactives: top-dose activity change, negative = active; actives 1.9% (n = 340,000); AID 651965, 2013; active means well fitted falling curve with a large enough effect; inconclusive means small, poorly fitted or top-dose-only effect; inactive means no such curve, though single readings can be large or run the other way; further: the source files actives as falling curves though it sought activators and does not explain the sign; nearly all actives have a fitted effect of over 65% in size
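Buffer: 100 mM Tris/HCl pH8, 100 mM KCl, 0.05% low protease BSA, 2.5% glycerol, 0.01% Tween-20. ClpP 10 microg/mL final; 20 min RT; delta FRET normalized to ADEP and DMSO controls.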
An asterisk follows results filed as active; ? = inconclusive; . = no result shown; [ ] = dose if it differs, or a comment. Unless noted, the call rests on the fitted dose curve; in most records, active means well fitted curve in the direction sought with a large enough effect; inconclusive means small, poorly fitted or top-dose-only effect, or another doubt; inactive means no such curve, though single readings can be large; an effect the other way counts as inactive or inconclusive. Potency means the concentration at half of the fitted maximal effect.

SMILES	PINK1 modulator	Epigenetic derep	Gal4-VP16 FLuc	Sfp inh	RORgamma inh	ClpP mod
Cc1c(Cl)cccc1NC(=S)Nn1cnnc1	-2%	-3%	-9%	22µM*	?	-1%
CCN(CC)c1ccc(/C=C(/C#N)c2nc3ccc(C)cc3[nH]2)c(OC(C)C)c1	?	5µM*	-3%	-3%	-26%	-1%
Cc1ccc(C2CC2c2n[nH]c(=S)n2-c2cccc(C)c2)cc1 (stereo unspecified)	1%	1%	6.3µM*	-16%	3.2µM*	.
COc1ccc(-c2cc(C(=O)N(C)CCc3ccc(OC)c(OC)c3)c3ccccc3n2)cc1	0%	.	-9%	-6%	5µM*	3%
CCCCc1[nH]c(=O)c(C#N)c2c1CCCC2	1%[38.3 µM]	-1%	-7%	2%	25%	25µM*
CCOC(=O)N=Nc1c(O)n(Cc2ccccc2)c2ccccc12	0%	0%	-1%	?	?	0%
N#Cc1c(N)oc(-c2ccco2)c1-c1ccco1	-1%	0%	-10%	32µM*	12%	25µM*
O=C1/C(=C/C=C/c2ccco2)SC(=S)N1c1ccc(O)cc1	6%	3%	1%	20µM*	10%	-3%
S=C(NCc1ccccc1)NCc1ccccn1	3%	9%	-2%	16%	?	-1%
Cc1cc(C)cc(OCC(=O)OC/C(O)=C(\C#N)c2nc3ccccc3[nH]2)c1	?	?	16µM*	7%	13µM*	-5%
S=C(NCc1ccc(Cl)cc1Cl)Nc1ccccc1	?	-1%	6.3µM*	2%	7.1µM*	0%
Cc1c(C(=O)N2CCCC2)sc(NC(=O)c2ccc(Cl)cc2)c1C#N	4%	-1%	-15%	30%	?	1%
O=C(Nc1ccc(N2CCCC2)cc1)c1cccc(-c2cc3ccccc3oc2=O)c1	-1%	1%	18%	16µM*	26%	1%
O=C1Nc2ccccc2C1Cc1ccc(Br)cc1 (stereo unspecified)	1%	0%	.	.	.	-2%
O=C1C(=O)c2c(C(=O)c3ccccc3)coc2-c2ccccc21	-4%	1%	3.5µM*	56µM*	6.3µM*	-2%
CCC1=NN(C(=O)c2cccnc2)C(O)(C(F)(F)F)C1 (stereo unspecified)	3%	4%	?	-19%	11µM*	1%
Cc1cc(C)cc(Nc2nc3ccccc3c(=O)[nH]2)c1	-4%	2%	-1%	0%	-41%	.
CN1CCN(c2nc(-c3ccccc3)nc(-c3ccc(F)cc3)c2C#N)CC1	4%	0%	-6%	0%	-2%	.
Cc1ccc(S(=O)(=O)n2ccc3c(OCCOCCSCC(NC(=O)OC(C)(C)C)C(=O)O)cccc32)cc1 (stereo unspecified)	1%	.	-11%	3%	25%	0%
CCCCNC(=S)N/N=C/c1cc(C)ccc1C	1%	1%	3.2µM*	-3%	1.8µM*	-2%
O=[N+]([O-])c1cc(-c2nc(-c3ccccc3)no2)ccc1NC1CCCC1	-1%	-4%	.	.	.	-2%
COc1cccc(CN2CCC(n3cc(C(=O)NC4CCCC4)nn3)CC2)c1O	0%	.	.	.	.	.
CC(=O)Nc1ccc(NC(=O)CC2Nc3cccc4cccc(c34)NC2=O)cc1 (stereo unspecified)	2%	-2%	-3%	-12%	36%	-1%
CCCCn1cc(S(=O)(=O)c2ccc(OC)cc2)c(=O)c2cc(F)c(F)cc21	1%	-2%	.	.	.	-2%
Cc1ccc(NC(=O)c2cnccn2)c(OC(F)F)c1	-6%[38.3 µM]	2%	.	-7%	13%[0.365 µM]	-1%
CCCn1nnnc1NCc1cc(Br)ccc1OC	0%	1%	?	8%	5%	0%
COc1ccccc1OCCn1c(C(C)Oc2ccccc2)nc2ccccc21 (stereo unspecified)	0%	-1%	.	.	.	-2%
